# Data published in PubChem BioAssay AID463173 (ICCB-Longwood Screening Facility, Harvard Medical School, 2010).
# The campaign covered roughly 52,000 compounds. About 4,300 (8.3%) were called active. Rule as the data show it: active = survival mostly below about 52% (no sharp cut-off); inactive = mostly above about 56%. Shown is part of a subset that was picked to be rich in actives.
# Test system: DeltatarO mutant
# Experiment: S. aureus survival, RN4220 and DeltatarO strains – OD600, teichoic acid synthesis inhibitors, primary screen (AID 463173)
# Settings: S. aureus RN4220 wild type/DeltatarO growth, OD600, 18 h, active compounds read low, screened at 18.75 µg/mL (by protocol)
row,Compound,survival
1,CCc1ccc(NC(=O)c2sc3nc4c(cc3c2N)CN(CC)CC4)cc1,49% (active)
2,CC(=O)Nc1ccc(NC(=O)CCc2c(C)nc3c(c(C)nn3-c3ccc(C)cc3)c2C)cc1,114% (inactive)
3,CCc1nc(SC)ncc1C(=O)NCc1cccc(Br)c1,89% (inactive)
4,O=C(Nc1ccc(Cl)cc1)c1cc2c(-c3ccccc3)nn(-c3ccccc3)c2s1,51% (inactive)
5,N#Cc1c(/N=C/c2ccco2)oc(-c2ccccc2)c1-c1ccccc1,98% (inactive)
6,Cc1ccc(-c2nc(CCNC(=O)C(=O)Nc3ccc(C)c(Cl)c3)cs2)cc1,60% (inactive)
7,COC(=O)c1cccc(NC(=O)C2CCN(S(=O)(=O)Cc3ccccc3)CC2)c1C,77% (inactive)
8,COC(=O)c1ccccc1NC(=O)C1CCCN(c2ncnc3onc(C)c23)C1 (stereo unspecified),80% (inactive)
9,Cc1cccc(N2CCN(CCCNC(=O)c3sc4ncccc4c3-n3cccc3)CC2C)c1 (stereo unspecified),105% (inactive)
10,O=S(=O)(Nc1nc2n(n1)C(c1ccc(F)cc1)C=C(c1ccc(Cl)cc1)N2)c1ccccc1 (stereo unspecified),42% (active)
11,COc1cc(C(=O)NCC(c2cccnc2)N2CCc3ccccc32)cc(OC)c1OC (stereo unspecified),44% (active)
12,CCn1c(CNC(=O)c2ccc(OC)cc2)nnc1SCC(=O)Nc1ccc(F)cc1,130% (inactive)
13,c1ccc(Cc2[nH]nc3ccccc23)cc1,89% (inactive)
14,Cc1cccc(NC(=O)CN(c2ccc(C(C)C)cc2)S(=O)(=O)c2c(C)nn(C)c2C)c1C,42% (active)
15,Cc1ccc2c(c1)c1c3n2CCN(C(=O)c2cccc(C(F)(F)F)c2)C3CCC1 (stereo unspecified),14% (active)
16,COc1ccc(OC)c(-c2cc(C(=O)Nc3c(C)nn(Cc4ccc(C)cc4)c3C)no2)c1,34% (active)
17,Cc1cccc(-n2cc(-c3ccccc3)c3c(NC(C)C)ncnc32)c1,107% (inactive)
18,NS(=O)(=O)c1ccc(CCNc2nc3c(-c4cccc(F)c4)nnn3c3ccc(Cl)cc23)cc1,65% (inactive)
19,O=C(O)c1cccc2cc[nH]c12,101% (inactive)
20,COc1cccc(NC(=O)c2sc3nc(C)c(C(=O)Nc4ccc(C)cc4C)c(-c4ccc(C)o4)c3c2N)c1,39% (active)
21,COC(=O)c1c(NC(=O)CCCOc2ccc(C(C)(C)C)cc2)sc2c1C(C(=O)OC)CC2 (stereo unspecified),3% (active)
22,CCOC(=O)c1ccc(NC(=O)CSc2c3c(nc4cc(Cl)ccc24)CCCC3)cc1,68% (inactive)
23,COc1cc(S(=O)(=O)N2CCN(c3ccccc3F)CC2)c(OC)cc1Cl,87% (inactive)
24,Cc1ccc(-n2nc(C(=O)Nc3cccc(C#N)c3)c3c4ccccc4n(C)c3c2=O)cc1,129% (inactive)

row,Compound,survival
1,COc1ccc(NC(=O)CCS(=O)(=O)c2cccc3nonc23)cc1Cl,68% (inactive)
2,CCOC(=O)c1c(-c2ccccc2)oc2ccc(OCc3ccc(C)cc3)cc12,30% (active)
3,CC(C)CN1CCc2nc(N3CCN(c4ncccn4)CC3)ncc2C1,72% (inactive)
4,Nc1ccc2nc(CN3CCOCC3)[nH]c2c1,88% (inactive)
5,COc1ccc(/C=C/c2nc(C#N)c(N3CCCCC3)o2)cc1OC,76% (inactive)
6,COC(=O)C1=C(c2ccccc2)c2ccccc2S(=O)(=O)N1CC(=O)Nc1ccc(F)c(F)c1,40% (inactive)
7,CC1CCN(c2nnc(-n3cccc3CNc3cccc(F)c3)s2)CC1,93% (inactive)
8,OC1(C#Cc2ccccc2)CCCCC1,104% (inactive)
9,Cn1c(=O)nc2n(-c3ccc(Br)cc3)c3cccc(Cl)c3cc-2c1=O,80% (inactive)
10,COc1cc(C(CC(=O)Nc2ccc(Br)cn2)N2Cc3ccccc3C2=O)cc(OC)c1OC (stereo unspecified),78% (inactive)
11,CCC(=O)N1CCc2cc(Br)cc(S(=O)(=O)NCc3ccccc3)c21,66% (inactive)
12,CCOC(=O)c1cccc(NC(=O)C2CCN(S(=O)(=O)c3cn(C)cn3)CC2)c1,102% (inactive)
13,CCOc1ccc(-c2cn3c(n2)sc2cc(C(=O)NCCCN(CC)CC)ccc23)cc1,15% (active)
14,Cc1ccc2c(c1)-c1nc(-c3ccccc3)cc(-c3ccccc3)c1CO2,91% (inactive)
15,Cc1cc(C)c(S(=O)(=O)Nc2ccc3oc(C)c(C(=O)OC(C)C)c3c2)cc1C,48% (active)
16,Cc1cc(C)c(NC(=O)Nc2ccc3snnc3c2)c(C)c1,118% (inactive)
17,Cc1ccc2c(=O)c(C(=O)c3ccc(F)cc3)cn(CC(=O)NCc3ccccc3)c2n1,82% (inactive)
18,COc1ccc(-c2cc(C(=O)Nc3c(C)n(C)n(-c4ccccc4)c3=O)no2)cc1OC,59% (inactive)
19,COC(=O)C(C)Sc1ncnc2c1c(-c1ccccc1)cn2-c1ccc(F)cc1 (stereo unspecified),76% (inactive)
20,COc1ccc(NC(=O)CSc2oc(-c3ccc(C)cc3)nc2S(=O)(=O)c2ccc(C)cc2)c(OC)c1,60% (inactive)
21,COc1ccc(N2CCN(CCCNC(=O)c3cc(Nc4ccccc4OC)nc4ccccc34)CC2)cc1,62% (inactive)
22,O=C(CN(c1ccc2c(c1)OCCO2)S(=O)(=O)c1ccccc1)NC1CC1,75% (inactive)
23,Cc1n[nH]c(C)c1S(=O)(=O)N(CC(=O)NC(C)c1ccccc1)c1ccc(C(C)C)cc1 (stereo unspecified),54% (active)
24,CCCN(C(=O)c1cc2c(s1)-c1ccccc1OC2)c1ccccc1F,-4% (active)

row,Compound,survival
1,Cc1ccc(-c2nnc(Nc3ccc(O)cc3)c3ccccc23)cc1S(=O)(=O)N1CCCCC1,104% (inactive)
2,COc1cc(NC(=O)CCc2c(C)nn(-c3ccc(N4CCCCC4)nn3)c2C)cc(OC)c1OC,95% (inactive)
3,Cc1ccc(-n2nc(C)c3c(C(=O)NCc4ccc(F)cc4)cc(C)nc32)cc1,83% (inactive)
4,CCCN(CCC)S(=O)(=O)c1ccc(C)cc1,97% (inactive)
5,COc1ccc(Cn2c(=O)c3oc4ccccc4c3n(Cc3cccc(C(F)(F)F)c3)c2=O)cc1,73% (inactive)
6,Cn1c(SCC(N)=O)nc2c([nH]c3ccccc32)c1=O,88% (inactive)
7,CSc1nc2c([nH]c3ccccc32)c(=O)n1-c1ccc(C)cc1,87% (inactive)
8,OCc1nc2ccc(-c3ccc4nc(CO)[nH]c4c3)cc2[nH]1,51% (inactive)
9,Cc1ccc(-c2noc(-c3nnn(CC(=O)Nc4ccc(C)cc4Cl)c3N)n2)cc1,83% (inactive)
10,CCOC(=O)c1c(NC(=O)c2ccc(OCC)c(Br)c2)sc2c1CCCC2,74% (inactive)
11,Cc1cccc(Cn2c(SCc3ccc(C(=O)NCc4ccccc4F)cc3)nc3cccnc32)c1,98% (inactive)
12,CCSc1nnc(NC(=O)c2cc(=O)c3cc(C)ccc3o2)s1,86% (inactive)
13,COc1ccc(OC)c(NC(=O)CCn2cccn2)c1,47% (active)
14,CCCC(=O)Nc1cccc(-c2nc3cc(C)c(C)cc3o2)c1C,57% (inactive)
15,CCOc1ccc(NC(=O)C(=O)NCCc2csc3nc(-c4ccccc4F)nn23)cc1,-1% (active)
16,COc1ccc(C(CC(=O)Nc2ccc(F)c(Cl)c2)N2Cc3ccccc3C2=O)cc1OC (stereo unspecified),75% (inactive)
17,Cc1ccc(NC(=O)C(=O)NCC2(c3ccccc3)CCCC2)cc1Cl,97% (inactive)
18,COc1ccc(CCNC(=O)CCn2c(=O)c3cccn3c3ccc(F)cc32)c(OC)c1OC,39% (active)
19,CC(=O)c1cccc(NC(=O)C(C)n2c(=O)cc(-c3ccccc3)c3c(C)nn(C)c32)c1 (stereo unspecified),102% (inactive)
20,Cc1cc(Cl)ccc1NC(=O)CN1C(=O)C(=O)c2ccccc21,71% (inactive)
21,CCN(CC)S(=O)(=O)c1ccc2oc(C(=O)Nc3ccc(Br)cc3F)c(C)c2c1,69% (inactive)
22,CCN(CC)C(=O)c1sc2c(c1C)c(=O)n(-c1ccc(C)c(C)c1)c(=O)n2Cc1cc(=O)n2c(C)cccc2n1,49% (inactive)
23,COc1ccccc1NC(=O)NC1(C(=O)N2CCCCC2)CCCCC1,85% (inactive)
24,CC(C)Cn1c(/C=C/c2ccc(F)cc2)nc2ccccc21,-4% (active)

row,Compound,survival
1,Cc1ccc(-n2c(=O)c3c4c(sc3n(CC(=O)c3ccc(Cl)cc3)c2=O)CCC4)cc1C,168% (inactive)
2,Cn1nnnc1SCCCNCc1ccc(-c2cccc(Cl)c2)o1,97% (inactive)
3,Cc1ccccc1OCCn1cc(C(=O)c2ccco2)c2ccccc21,44% (inactive)
4,CCn1c(C(=O)N2CCC(C(=O)N3CCN(c4ccc(OC)cc4)CC3)CC2)cc2sccc21,49% (active)
5,CC1CCN(C(=O)Cn2c(SCC(=O)Nc3ccc(F)cc3)nc3ccccc32)CC1,96% (inactive)
6,CCN(c1ncnc2c1cnn2-c1cc(Cl)ccc1C)C1CCCCC1,73% (inactive)
7,COc1ccc(C2Sc3ccccc3NC3=C2C(=O)c2ccccc23)c(OC)c1OC (stereo unspecified),77% (inactive)
8,CCC(CC)C(=O)OCc1cc(=O)n2nc(C3CC3)sc2n1,62% (inactive)
9,COc1ccc(NC(=O)c2ccco2)cc1NC(=O)COc1cc(C)cc(C)c1,121% (inactive)
10,CCOC(=O)c1cnc2c(ccc3ccccc32)c1Nc1ccc(N(C)C)cc1,0% (active)
11,Cc1nc(SCC(N)=O)c2c3c(sc2n1)CCCC3,80% (inactive)
12,CCOC(=O)c1c(-c2ccccc2)oc2ccc(N(C(C)=O)S(=O)(=O)c3ccc(C)cc3)cc12,62% (inactive)
13,Cc1ccsc1CN(Cc1ccco1)c1cnc(S(C)(=O)=O)nc1C(=O)Nc1ccc(Cl)cc1,40% (active)
14,CC1=C(C(=O)Nc2ccccc2Br)C2(CCC(C)CC2)OC1=O (stereo unspecified),83% (inactive)
15,COc1cc(OC)c(N(C)C(=O)Cn2ncc3c([nH]c4ccccc43)c2=O)cc1Cl,91% (inactive)
16,CCn1cnc2c(=O)oc3ccc(S(=O)(=O)Nc4ccc(OC)cc4)cc3c21,75% (inactive)
17,CCc1c(CN2CCN(c3ccc(F)cc3)CC2)csc1C,38% (active)
18,Cc1ccc(NC(=O)C(Cc2ccccc2)n2cccc2)cc1C (stereo unspecified),28% (active)
19,Cc1ccc(-c2cc(C(=O)N3CCN(S(=O)(=O)c4ccc(Br)s4)CC3)[nH]n2)cc1C,83% (inactive)
20,CCCn1c(=O)c2sccc2n2c(CCCC(=O)Nc3ccc(Oc4ccccc4)cc3)nnc12,88% (inactive)
21,COc1ccc(-c2noc(-c3ccc(N4CCCCC4C)c([N+](=O)[O-])c3)n2)cc1OC (stereo unspecified),104% (inactive)
22,O=C(c1ccccc1Cl)N1CCC(c2nc3ccccc3s2)CC1,57% (inactive)
23,Cc1ccc(CNC(=O)c2sc3ncnc(N(C)C4CCCCC4)c3c2C)cc1,91% (inactive)
24,CCOc1cc(C(=O)NCc2nc(-c3cccc(C)c3)no2)cc(OCC)c1OCC,70% (inactive)
